# Legend:
# Experiment in all cases: DAPPL (digital affinity profiling via proximity ligation, sequencing); 10 mM Tris-HCl pH 7.5, 50 mM NaCl, 1 mM DTT, 4% glycerol, room temperature, 30 min; GST-TFs on glutathione beads, 16-mer random dsDNA library, 0.1% formaldehyde crosslink after washing; high values mean tight binding
# Conditions in all cases: protein: recombinant; tags: N-terminal GST; dsDNA, one strand shown
# ELF3 = biological target: T1, ELF3 (Homo sapiens, UniProt P78545 1-371)
# T1 sequence: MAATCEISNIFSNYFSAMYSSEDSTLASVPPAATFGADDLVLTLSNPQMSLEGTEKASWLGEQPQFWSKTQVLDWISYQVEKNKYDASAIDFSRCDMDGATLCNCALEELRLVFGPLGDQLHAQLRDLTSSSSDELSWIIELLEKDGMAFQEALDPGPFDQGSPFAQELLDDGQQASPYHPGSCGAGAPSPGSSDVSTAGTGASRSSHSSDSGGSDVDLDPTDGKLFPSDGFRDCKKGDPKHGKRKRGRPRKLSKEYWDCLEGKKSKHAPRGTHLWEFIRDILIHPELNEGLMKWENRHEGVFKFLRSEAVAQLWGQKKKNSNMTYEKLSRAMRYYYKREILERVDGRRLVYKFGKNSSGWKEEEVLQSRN
# In short: (§1)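 GST fusions of human transcription factors were expressed in yeast and captured with glutathione beads. Once given DNA barcodes and pooled alongside a tag-only sample, they were incubated for 30 min at room temperature with 200 nmole of a random double-stranded 16-mer DNA library in Tris/NaCl/DTT/glycerol buffer, then washed, crosslinked (0.1% formaldehyde), proximity-ligated, PCR-amplified and sequenced on an Illumina NextSeq500. The binding signal of each hexamer is its read frequency for a factor divided by its frequency for the tag-only sample.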
# ETV1 = ETV1 (Homo sapiens, UniProt P50549 1-477)
# In short: as §1
# ERF = biological target: T2, ERF (Homo sapiens, UniProt P50548 1-548)
# T2 sequence: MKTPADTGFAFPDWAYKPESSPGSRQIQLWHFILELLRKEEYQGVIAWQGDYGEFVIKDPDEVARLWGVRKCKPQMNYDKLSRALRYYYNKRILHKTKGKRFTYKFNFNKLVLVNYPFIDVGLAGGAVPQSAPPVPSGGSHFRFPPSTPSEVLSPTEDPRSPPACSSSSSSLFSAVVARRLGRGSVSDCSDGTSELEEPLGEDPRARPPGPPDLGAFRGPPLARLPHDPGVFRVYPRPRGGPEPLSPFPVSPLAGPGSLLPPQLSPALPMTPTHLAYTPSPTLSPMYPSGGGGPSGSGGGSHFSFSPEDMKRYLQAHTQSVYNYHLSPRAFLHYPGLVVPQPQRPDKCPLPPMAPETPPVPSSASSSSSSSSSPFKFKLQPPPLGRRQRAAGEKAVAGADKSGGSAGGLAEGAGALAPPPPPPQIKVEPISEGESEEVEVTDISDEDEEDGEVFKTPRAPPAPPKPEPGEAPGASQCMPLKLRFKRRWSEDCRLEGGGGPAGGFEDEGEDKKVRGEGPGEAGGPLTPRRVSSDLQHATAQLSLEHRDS
# In short: as §1
# ETV3L = biological target: T3, ETV3L (Homo sapiens, UniProt Q6ZN32 1-361)
# T3 sequence: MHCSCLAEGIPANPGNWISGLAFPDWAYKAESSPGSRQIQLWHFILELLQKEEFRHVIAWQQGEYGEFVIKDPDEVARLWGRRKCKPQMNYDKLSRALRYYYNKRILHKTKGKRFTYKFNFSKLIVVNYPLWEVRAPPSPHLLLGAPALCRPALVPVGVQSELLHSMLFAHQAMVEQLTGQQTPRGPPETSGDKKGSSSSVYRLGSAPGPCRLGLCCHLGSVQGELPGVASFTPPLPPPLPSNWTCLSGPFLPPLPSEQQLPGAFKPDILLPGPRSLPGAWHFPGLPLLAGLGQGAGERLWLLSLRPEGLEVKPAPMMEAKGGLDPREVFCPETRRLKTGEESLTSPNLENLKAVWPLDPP
# In short: as §1
# ETS2 = biological target: T4, ETS2 (Homo sapiens, UniProt P15036 1-469)
# T4 sequence: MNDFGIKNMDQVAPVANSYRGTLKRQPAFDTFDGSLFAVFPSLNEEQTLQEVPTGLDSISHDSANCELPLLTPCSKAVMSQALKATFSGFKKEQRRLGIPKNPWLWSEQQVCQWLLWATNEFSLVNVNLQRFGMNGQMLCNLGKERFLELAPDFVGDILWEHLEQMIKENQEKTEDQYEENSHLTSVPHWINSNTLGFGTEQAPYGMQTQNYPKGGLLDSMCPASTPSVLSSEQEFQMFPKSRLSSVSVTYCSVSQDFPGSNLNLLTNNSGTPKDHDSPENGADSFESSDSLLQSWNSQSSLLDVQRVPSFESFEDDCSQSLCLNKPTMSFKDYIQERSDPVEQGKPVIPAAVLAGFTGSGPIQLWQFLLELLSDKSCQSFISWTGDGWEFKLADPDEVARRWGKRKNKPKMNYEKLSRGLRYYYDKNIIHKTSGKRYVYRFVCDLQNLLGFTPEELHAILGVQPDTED
# In short: as §1
# SPDEF = biological target: T5, SPDEF (Homo sapiens, UniProt O95238 1-335)
# T5 sequence: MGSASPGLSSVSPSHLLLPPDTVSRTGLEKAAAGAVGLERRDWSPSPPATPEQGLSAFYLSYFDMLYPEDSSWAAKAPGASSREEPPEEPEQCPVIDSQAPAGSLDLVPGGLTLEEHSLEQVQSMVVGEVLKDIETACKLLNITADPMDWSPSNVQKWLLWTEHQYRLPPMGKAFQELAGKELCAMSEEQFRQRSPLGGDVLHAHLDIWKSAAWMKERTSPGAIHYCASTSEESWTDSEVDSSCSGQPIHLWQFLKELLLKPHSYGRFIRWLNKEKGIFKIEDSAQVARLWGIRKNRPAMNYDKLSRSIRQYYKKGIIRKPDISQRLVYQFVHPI
# In short: as §1
# ETV7 = biological target: T6, ETV7 (Homo sapiens, UniProt Q9Y603 1-341)
# T6 sequence: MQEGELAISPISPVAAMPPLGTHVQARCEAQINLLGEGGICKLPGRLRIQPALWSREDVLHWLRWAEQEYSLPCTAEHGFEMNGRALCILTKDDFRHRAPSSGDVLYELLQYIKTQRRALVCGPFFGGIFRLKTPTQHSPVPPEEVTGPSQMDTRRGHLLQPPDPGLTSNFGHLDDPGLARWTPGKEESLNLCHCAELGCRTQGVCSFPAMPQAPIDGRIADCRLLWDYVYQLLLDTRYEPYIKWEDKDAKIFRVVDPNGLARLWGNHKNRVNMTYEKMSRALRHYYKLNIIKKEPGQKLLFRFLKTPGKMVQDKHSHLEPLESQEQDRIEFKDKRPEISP
# In short: as §1
# ETV3 = biological target: T7, ETV3 (Homo sapiens, UniProt P41162-2 1-143)
# T7 sequence: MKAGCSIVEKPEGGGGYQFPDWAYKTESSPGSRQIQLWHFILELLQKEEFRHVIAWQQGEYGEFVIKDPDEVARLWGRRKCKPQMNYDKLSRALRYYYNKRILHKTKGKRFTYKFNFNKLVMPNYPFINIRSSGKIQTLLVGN
# In short: as §1
# ETV6 = ETV6 (Homo sapiens, UniProt P41212 1-452)
# In short: as §1
# Sequence of ETV1 (P50549 whole entry): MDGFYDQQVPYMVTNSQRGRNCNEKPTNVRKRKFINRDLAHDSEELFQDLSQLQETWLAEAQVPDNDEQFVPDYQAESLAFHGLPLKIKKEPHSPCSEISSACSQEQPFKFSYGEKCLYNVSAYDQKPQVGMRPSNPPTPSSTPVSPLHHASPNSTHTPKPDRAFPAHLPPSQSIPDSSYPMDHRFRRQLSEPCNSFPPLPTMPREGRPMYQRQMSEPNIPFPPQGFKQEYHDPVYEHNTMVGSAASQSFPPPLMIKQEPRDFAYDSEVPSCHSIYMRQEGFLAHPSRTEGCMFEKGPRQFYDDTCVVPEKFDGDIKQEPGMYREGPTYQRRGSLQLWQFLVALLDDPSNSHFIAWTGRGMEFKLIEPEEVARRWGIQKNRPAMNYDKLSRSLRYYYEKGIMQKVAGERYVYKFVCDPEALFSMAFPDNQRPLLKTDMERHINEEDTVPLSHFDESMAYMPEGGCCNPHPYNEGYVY
# Sequence of ETV6 (P41212 whole entry): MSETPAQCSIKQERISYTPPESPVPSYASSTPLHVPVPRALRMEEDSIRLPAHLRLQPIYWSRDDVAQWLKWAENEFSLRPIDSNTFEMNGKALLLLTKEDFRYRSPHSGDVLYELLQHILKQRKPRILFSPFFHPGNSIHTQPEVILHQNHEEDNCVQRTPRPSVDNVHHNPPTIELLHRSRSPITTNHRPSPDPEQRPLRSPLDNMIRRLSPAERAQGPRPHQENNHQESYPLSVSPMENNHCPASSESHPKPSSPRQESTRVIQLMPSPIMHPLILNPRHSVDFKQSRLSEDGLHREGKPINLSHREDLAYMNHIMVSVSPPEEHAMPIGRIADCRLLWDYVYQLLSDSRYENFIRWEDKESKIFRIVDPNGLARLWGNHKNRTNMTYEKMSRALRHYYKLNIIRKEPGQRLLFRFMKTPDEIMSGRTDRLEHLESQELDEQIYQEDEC
sequence,measurement,setting,value
CATTAA,binding signal,ELF3,"1.05 fold enrichment (6-mer frequency, TF over GST control)"
same,binding signal,ETV1,"1.12 fold enrichment (6-mer frequency, TF over GST control)"
same,binding signal,ERF,"1.1 fold enrichment (6-mer frequency, TF over GST control)"
same,binding signal,ETV3L,"1.1 fold enrichment (6-mer frequency, TF over GST control)"
same,binding signal,ETS2,"1.04 fold enrichment (6-mer frequency, TF over GST control)"
same,binding signal,SPDEF,"1.01 fold enrichment (6-mer frequency, TF over GST control)"
same,binding signal,ETV7,"1.05 fold enrichment (6-mer frequency, TF over GST control)"
same,binding signal,ETV3,"1.02 fold enrichment (6-mer frequency, TF over GST control)"
same,binding signal,ETV6,"1.03 fold enrichment (6-mer frequency, TF over GST control)"
